KDM5B inhibitor: KDM5B demethylase inhibition; actives 2.6% (n = 220,000); Q9UGL1; KDM5B demethylase, FDH-coupled NADH fluorescence (FDH is formaldehyde dehydrogenase); Potency, µM (top dose mostly 57.7 µM), most hits filed as inhibitors; active = well fitted inhibition curve with a large enough effect; note: 0% is about no effect; nearly all actives have a fitted effect of over 70% in size
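Measured: NADH fluorescence change, 30 min, RT. System: KDM5BΔAP 200 nM final, H3K4me3 peptide, α-KG, Fe(II), ascorbate, NAD⁺ plus FDH, pH 7.5 HEPES. Compounds: titrated, 10 min pre-incubation with enzyme.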
* hit, by the source's call; i = inactive. The full list was thinned out, with hits kept by preference. Potency is the fitted concentration of half-maximal effect.

SMILES	KDM5B inhibitor
O=c1ncn(Cc2ccccc2)c2ccc(-c3ccc(F)cc3F)nc12	28.2µM*
Cc1cc(C(=O)N2CCc3c(nc[nH]c3=O)C2)c2cc(Cl)ccc2n1	i
CN1Cc2ccc(NCc3ccccc3)nc2C(C)(C(=O)NCc2ccccc2)C1 (stereo not given)	i
COc1cccc(C(=O)NCC2Cn3cccc3C(=O)N2C)c1 (stereo not given)	i
CC(=O)NC1(C)CCN(Cc2cnc(-c3ccccc3)s2)CC1	i
Cc1ccccc1-c1ccc2c(n1)CN(Cc1ccccc1)C(=O)CO2	i
COc1ccccc1NC(=O)CSCc1ccc(Cl)c(Cl)c1	i
CCNC(=O)Cc1c[nH]c2ncc(-c3cccnc3OC)cc12	39.8µM*
CC(C)CNC(=O)c1cccc(NC(=O)C2CCCCC2)c1	i
Cc1ccc(C2=NN(C(=O)CCC(=O)O)C(c3ccc4nccnc4c3)C2)cc1 (stereo not given)	i
O=C(NCc1cccc(C(F)(F)F)c1)c1ccc(CN2CCCCC2)cc1	i
COc1ccccc1N1CCN(c2nc(CSc3ccc(C)cc3)cc(=O)[nH]2)CC1	i
CN(C)c1ccc(-c2ccnc(N[C@H]3CO[C@H]4[C@@H]3OC[C@H]4OC(=O)Nc3ccc(Oc4ccccc4)cc3)n2)cc1	i
Cc1oc(-c2ccc(C(=O)NCCc3ccc(Cl)cc3)cc2)nc1CSc1ccccc1	i
CN(CC1CCOCC1)C(=O)c1cccc(F)c1	i
CC(=O)Nc1cccc(-c2nc(-c3c(C)noc3C)cc3cc(CO)oc23)c1	39.8µM*
COc1ccc(C)cc1NC(=O)CC(C)(C(=O)O)c1ccccc1 (stereo not given)	i
O=C1OCCC1NC(=S)Nc1cccc2ccccc12 (stereo not given)	i
Cc1ccc(CC(=O)NC(C)c2ccccn2)cc1C (stereo not given)	i
COc1ccc(CCn2c(Br)nc3c2c(=O)n(C)c(=O)n3C)cc1	i
CCN(CC)S(=O)(=O)c1ccc(CNC(=O)c2nn(C)c(=O)c3ccccc23)cc1	i
Cc1cccc(N(C)C(=O)Cn2c(=O)n(-c3cccc(C)c3)c(=O)c3c2cc(C)n3C)c1	i
O=C(NCCCN1CCOCC1)c1ccc(N2CC3CC(C2)[C@H]2CCCC(=O)N2C3)nc1 (stereo not given in full)	i
N#CC(Cc1cccnc1)C(=O)Nc1ccccc1Br (stereo not given)	i
O=C(NC1CCCC1)c1csc(N2CCN(c3ccccc3F)CC2)n1	i
SMILES	KDM5B inhibitor
Fc1ccc(CCc2nc(C3CCOC3)no2)cc1F (stereo not given)	i
O=C(CCc1ncc(-c2ccccc2)o1)Nc1ccc(N2CCOCC2)cc1N1CCOCC1	i
Cc1ccc(S(=O)(=O)N(CC(=O)N2CCCC2)c2cccc(Cl)c2)cc1	i
CCc1noc(-c2cccn3c(CNC(=O)Cc4ccc(C)cc4)nnc23)n1	25.1µM*
CC(OC(=O)c1csc(NCc2ccccc2)n1)C(=O)N1CCNC1=O (stereo not given)	i
CC1(C)C(=O)N(Cc2ccccc2F)[C@H]2CN(Cc3ccc4c(c3)CCO4)C[C@H]2[S+]1(=O)[O-]	i
O=C(NCC1CC1)c1nc2c(o1)CCN(Cc1ccc3[nH]ccc3c1)CC2	i
CCNC(=O)N1CC(Oc2cccc(-c3nc(C)no3)c2)C1	i
CN1CCN(c2ccc3ncc(Nc4ccc(Cl)c(C(F)(F)F)c4)n3n2)CC1	31.6µM*
CC(C)c1nnc(NC(=O)C(Oc2ccccc2)c2ccccc2)s1 (stereo not given)	i
CC(Cn1cncn1)NC(=O)c1ccc(CCC(C)(C)O)cc1 (stereo not given)	i
O=C(Cc1ccsc1)N1CCCN(c2cc(-c3ccc(Cl)cc3)[nH]n2)CC1	i
CCc1cccc2c(/C=C(/C#N)c3nc4cc(C)c(C)cc4[nH]3)c[nH]c12	i
Cn1cc(C(NC(=O)c2cccc(Cn3cccn3)c2)C2CC(O)C2)cn1 (stereo not given)	i
COc1cc2c(cc1CN1CCN(c3ccc(C#N)cc3)C(=O)C1)CCC2	31.6µM*
Cc1cc(F)ccc1-c1[nH]nc2ncc(-c3ccc([S+](C)(=O)[O-])cc3)nc12	35.5µM*
CCCCNc1nc(-c2ccc3c(c2)CC(=O)N3)cs1	i
CC(=O)c1ccc(NC(=O)O[C@@H]2CO[C@H]3[C@@H]2OC[C@@H]3NC(=O)c2ccccc2)cc1	i
Cc1nc(NC(C)C)sc1C(=O)NCc1ccco1	i
COc1ccc(NC(=O)c2ccc3c(c2)OCCN(C2CCC2)C3)cn1	i
Cc1ccc(C(=O)N2CCn3c(nnc3-c3ccccc3)C2)cc1	i
CCn1c(N2CCN(C)CC2)nc2c1c(=O)[nH]c(=O)n2C	i
CC(C)c1ccc(/C=N/O)cc1	i
Cc1cc(OCC(=O)Nc2ccc(NC(=O)C3CC3)cc2C(F)(F)F)ccc1Cl	i
c1cnc(-c2nn3c(COc4ccc5c(c4)OCO5)nnc3s2)cn1	i
SMILES	KDM5B inhibitor
COc1ccc(C(O)(C2CCCCC2)C(CN2CCCCC2)c2ccccc2)cc1 (stereo not given)	i
CCC1(c2ccccc2)NC(=O)N(NC(=O)c2nn(C)c(=O)c3ccccc23)C1=O (stereo not given)	i
COc1ccccc1N1CCCc2ncc(C(=O)N(C)Cc3ccccc3)cc21	35.5µM*
O=C(CC1CCCC1)N1CCCC(c2nc(C3CCOCC3)no2)C1 (stereo not given)	i
O=C(NCc1cnccn1)c1ccc(-c2ncc3cnc(C4=CCOCC4)cn23)cc1	35.5µM*
CCCCOc1ccc(NC(=O)c2ccccc2Cl)c2cccnc12	i
Cc1cc(C)c(CNC(=O)c2cc(-c3cnn(C)c3)cc3c2OCCN3C(C)C)c(=O)[nH]1	28.2µM*
CCC1Oc2ccc(NC(=O)COC)cc2CN(Cc2ccc(Cl)cc2)C1=O (stereo not given)	i
COCCNc1ncccc1-c1noc([C@@H]2CCCN2Cc2ccncc2)n1	28.2µM*
Cc1ccc(C(=O)NC(C(=O)N2CCCCC2)C2CCN(S(=O)(=O)C(C)C)CC2)cc1 (stereo not given)	i
Cc1c(C(=O)C(=O)N(Cc2ccccc2)C(C)C)c2ccccc2n1C	i
CC(C)CNC(=O)c1ccc(NC(=O)C2CCCCC2)cc1	i
COc1ccc(C(C)=O)cc1CC(=O)Nc1cc(S(C)(=O)=O)ccc1C	i
CCOc1ccc(NC(=O)Cc2c(C(=O)O)n(C)c3ccccc23)cc1	i
COc1nccc(N2CCC(CC(=O)N3CCN(CCC#N)CC3)CC2)n1	i
COc1ccc(CNc2cc(Cl)nc3ccnn23)cc1	i
C[S+](=O)([O-])N1CCC(Cn2ccc3c(N4CCOCC4)nc(-c4cccc5[nH]ccc45)cc32)CC1	i
O=C(CCc1ncc(-c2ccccc2Cl)o1)NCC1CCCO1 (stereo not given)	i
COc1ccc(S(=O)(=O)NCC2Cn3cccc3C(=O)N2Cc2ccccc2)cc1 (stereo not given)	i
CC1=C(C(N)=O)C(c2ccc(Cl)cc2)n2nc(-c3cccc(C)c3)nc2N1 (stereo not given)	i
COc1ccc2c(Nc3cc(OC)c(OC)c(OC)c3)c(C#N)cnc2c1	i
Cc1ccc(-c2cc3c(=O)n(CCNC(=O)c4ccc(Cl)cc4)ccn3n2)cc1C	14.1µM*
